The text below walks through data of PubChem BioAssay AID485297 (National Center for Advancing Translational Sciences (NCATS), 2010).

Each structure is given as a SMILES string. The whole screen tested about 320,000 compounds, of which about 9,100 (2.8%) were called active. Not shown: some 3% with an inconclusive outcome. The list comes from a sample in which actives are over-represented; it also holds similar structures and randomly drawn compounds. Entries that show only a call come without a potency. Values without a mark were called inactive. The call rests on the fitted dose curve; in most records, active means well fitted activation curve with a large enough effect; inconclusive means small, poorly fitted or top-dose-only effect; inactive means no such curve, though single readings can be large or run the other way.
Potency means the concentration at half of the fitted maximal effect.

A short description of this assay: qHTS Assay for Rab9 Promoter Activators. Further: nearly all actives have a fitted effect of over 60% in size. Particulars: Huh7 Rab9 promoter-luciferase reporter, luminescence, 24 h; series mostly up to 9.22 µM. The procedure, abridged: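 Measured in stably transfected Huh7 cells bearing a Rab9 promoter–luciferase construct: 24 h compound treatment at 37 °C, followed by luminescence detection.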
As to `CSc1ccccc1N1CCN(CCCCCC(=O)NC2CCCc3ccccc32)CC1` (stereo not given), the activation, negative = inhibition was -35.3% [at 46.1 µM]. Regarding `CCCc1nnc(NC(=O)c2cc(OC)cc(OC)c2)s1`, the Potency entry was “inactive”.

Consider `COc1ccc(OC)c(CN2CCN(C(=O)CNC(=O)c3cc(C)cc(C)c3)CC2)c1`, for which the Potency entry is “inactive”. Same read-out and setting: in the case of `N#Cc1ccc(C2N=C(c3ccccc3)NO2)cc1` (stereo not given) it was 1.78 µM (active). The same measure, in the same setting: in the case of `O=C(CNc1ccccc1N1CCCC1=O)Nc1cc(Cl)ccc1-n1cncn1` it was “inactive”; in that of `O=C(CN1CCN(c2ccccc2O)CC1)NC(=O)NCc1ccccc1`, “inactive”; in that of `O=C(Nc1cccc(Cl)c1N1CCOCC1)c1ccc2c(c1)OCCO2`, “inactive”. Same read-out and setting: in the case of `O=C(CN1CCC(O)(c2cccc(C(F)(F)F)c2)CC1)NCCc1ccccc1` it was “inactive”; in that of `Cc1ccc(S(=O)(=O)Nc2nc3ccccc3s2)cc1[N+](=O)[O-]`, “inactive”; in that of `S=C(NCCc1ccccc1)N1CCCCC1`, 3.16 µM (active). As to `CCOc1ccc(N/C=C/C(=O)c2ccccc2)cc1`, the Potency was 0.316 µM (active). The same measure, in the same setting: in the case of `COc1ccc(OCc2cc(C(=O)N3CCCC3)no2)c2ccccc12` it was 3.98 µM (active); in that of `O=S(=O)(c1ccc(SCc2ccccc2)nc1)N1CCCCCC1`, “inactive”; in that of `COc1cccc(C2=CC(=O)C[C@H](c3ccc(OC)c(OC)c3)C2)c1`, “inactive”. Consider `O=C(N/N=C/c1cccc(Br)c1)c1ccc(N2CCCC2=O)cc1`, for which the Potency result was “inactive”. For `Cc1ccccc1NC(=O)Cc1nc(COC(=O)c2ccc(C(F)(F)F)cc2)cs1`, the Potency entry was “inactive”. On to `CCOC(=O)CCCNC(=O)COC(=O)/C=C/c1ccc2c(c1)OCO2`, for which the Potency entry is “inactive”. With `CCn1ccnc1CN(C)C(=O)c1ccc2nc(Cc3ccc(OC)cc3)oc2c1`, the Potency entry is “inactive”. For the compound `O=C(Nc1ccc(S(=O)(=O)N2CCCC2)cc1Cl)C1=COCCO1`, the Potency result is “inactive”. For `O=C(N/N=C/c1c[nH]c2ccccc12)c1cc2ccccc2o1`, the Potency entry is “inactive”. Regarding `COc1ccc(CCNC(=O)CCc2ccccc2O)cc1OC`, the Potency result is “inactive”.

In the case of `COc1ccc2c(c1OC)C(=O)c1ccccc1C2=O`, the Potency was 3.98 µM (active). For the compound `COCCCNC(=O)COc1cc(C)c(Cl)c(C)c1`, the Potency entry is “inactive”. Turning to `CC(C)(C)c1csc(NC2=NS(=O)(=O)c3ccccc32)n1`, the Potency is 1.26 µM (active). `COc1cccc(-c2ccc3c(c2)S(=O)(=O)c2cccc(C(=O)O)c2C3=O)c1OC`: the Potency result is “inactive”. The same measure, in the same setting: in the case of `CC(=O)Nc1ccc(S(=O)(=O)N2CCN(S(=O)(=O)c3cccs3)CC2)cc1` it was “inactive”; in that of `CCC(=O)NC(=Nc1nc2ccccc2s1)NC(=O)CC`, 3.55 µM (active). Still for that read-out and setting: in the case of `Cc1nc(Cl)cc(N/N=C/c2ccccc2)n1` it was “inactive”; in that of `N=c1c2c(-c3ccccc3)c(-c3ccccc3)n(Cc3ccccc3)c2ncn1CCCO`, “inactive”. Same read-out and setting: in the case of `Cc1ccc(-c2nn(-c3ccccc3)cc2C(=O)NC2CCC(O)CC2)cc1` (stereo not given) it was “inactive”; in that of `N#Cc1nc(Cc2ccccc2)oc1NCCc1ccccc1`, 3.16 µM (active).

As for `CN(C)S(=O)(=O)c1cc(C(=O)Nc2ccn(C)n2)c(Cl)cc1Cl`, the Potency entry was “inactive”.

`Cc1ccc(S(=O)(=O)N(C)C)cc1NC(=O)CN1c2cccc3cccc(c23)S1(=O)=O`: the Potency entry was “inactive”. Still for that read-out and setting: in the case of `c1ccc(CCc2nc(-c3ccncc3)no2)cc1` it was “inactive”. Same read-out and setting: next, `O=C(Nc1ccc(Cl)cn1)c1ccc2c(c1)OCCO2`: 0.562 µM (active); `CCOC(=O)c1ccc(NC(=O)C2CC(=O)N(c3ccc4c(c3)OCCO4)C2)cc1` (stereo not given): “inactive”. On the same count and under the same terms, in the case of `O=C(OCC(=O)N1CCOCC1)c1ccc2ccccc2c1` it was “inactive”; in that of `O=C(Nc1ccc(Br)cc1)C1CCC(=O)N1Cc1ccccc1Cl` (stereo not given), “inactive”; in that of `Cc1nn(CC(=O)Nc2nc3ccccc3s2)c(C)c1[N+](=O)[O-]`, “inactive”. Consider `Clc1cccc(Cl)c1Cn1nnc(-c2cccs2)n1`, for which the Potency is 2.82 µM (active). On the same count and under the same terms, next, `C[C@H](NC(=O)c1[nH]cnc1C(=O)Nc1nccs1)c1ccccc1`: “inactive”.

On to `Cc1[nH]c2ccccc2c1C(=O)C(C)Sc1nnc(C2CC2)o1` (stereo not given), for which the Potency result was “inactive”. In the case of `CC(C)(C)c1ccc(S(=O)(=O)N2CCN(C(=O)c3ccc4c(c3)C(=O)N(Cc3ccncc3)C4=O)CC2)cc1`, the Potency entry is “inactive”. The same measure, in the same setting: next, `COc1ccc(-c2noc(COc3ccc(Cl)c(C)c3)n2)cc1`: “inactive”.

On to `O=C(c1cc2ccccc2o1)N1CCN(S(=O)(=O)c2ccc(Cl)s2)CC1`, for which the Potency entry was “inactive”. Regarding `Cn1cc([N+](=O)[O-])c(C(=O)Nc2cnn(Cc3ccc(F)cc3)c2)n1`, the Potency result is “inactive”. On the same count and under the same terms, next, `O=C(CNC(=O)c1cccs1)N/N=C/c1cccc(Br)c1`: “inactive”; `O=C(c1ccc(N2CCOCC2)c([N+](=O)[O-])c1)N1CCN(S(=O)(=O)c2cccs2)CC1`: “inactive”; `O=C(NCCSc1ccccc1)c1ccco1`: 3.55 µM (active).

On to `CCOC(=O)C1(Cc2ccccc2C)CCCN(C(=O)CCc2c(C)noc2C)C1` (stereo not given), for which the Potency result is “inactive”.

On to `CCCOC1CCCN(C(=O)c2cc(COc3cncc(Cl)c3)on2)C1` (stereo not given), for which the Potency is 1.41 µM (active). On the same count and under the same terms, next, `COc1ccc(C(=O)NC(=S)Nc2ccc(Cl)cn2)cc1OC`: “inactive”; `O=C(CCS(=O)(=O)Cc1ccccc1)Nc1ccc2c(c1)OCCO2`: “inactive”. On the same count and under the same terms, in the case of `NS(=O)(=O)c1ccc2nc(NC(=O)CS(=O)(=O)c3ccc(F)cc3)sc2c1` it was “inactive”; in that of `FC(F)(F)c1cnc(Oc2ccccc2-c2nnc(-c3ccc(Cl)cc3)o2)c(Cl)c1`, “inactive”; in that of `O=C(CSCc1ccccc1)N1CCc2ccccc21`, 1.78 µM (active). The same measure, in the same setting: in the case of `COC(=O)c1cc2c(ccn2C)n1C` it was “inactive”.

With `Cc1ccc(C)c(NC(=O)c2ccc3nccnc3c2)c1`, the Potency entry is “inactive”. `c1csc(-c2cn3c(n2)SCC3)c1`: the Potency entry was “inactive”. On the same count and under the same terms, next, `Cc1cccc(NC(=O)Nc2nnc(-c3ccccc3)o2)c1`: “inactive”; `COc1ccc(C)cc1N(C(=O)Cn1nnc(-c2ccc(C)o2)n1)C(C(=O)NC1CCCC1)c1ccncc1` (stereo not given): “inactive”; `O=C(O)/C(=C/c1cccnc1)NC(=O)c1ccccc1`: “inactive”. Still for that read-out and setting: in the case of `COC(=O)Cc1ccc(OC(=O)C2CCN(S(=O)(=O)c3ccc(OC)c(OC)c3)CC2)cc1` it was “inactive”.

For `CCCc1ccc(C(=O)COC(=O)CN2C(=O)NC3(CCCCC3C)C2=O)cc1` (stereo not given), the Potency result is “inactive”.

Consider `COc1ccc(C(=O)Nc2ccccc2C(=O)N/N=C/c2ccc(O)c(OC)c2)cc1`, for which the Potency entry is “inactive”.

Take `COc1ccc([N+](=O)[O-])cc1-c1nc2ccccc2nc1-c1ccccc1`: the Potency result was “inactive”. On the same count and under the same terms, in the case of `COc1ccc(CCNC(=O)COc2ccc3c(c2)OCO3)cc1` it was “inactive”.

Consider `C/C(=N\NS(=O)(=O)c1ccc(Br)cc1)c1cccs1`, for which the Potency entry is “inactive”. As for `CN(CC(=O)Nc1ccc(F)c(F)c1F)C(=O)C1CC(=O)N(C2CCCC2)C1` (stereo not given), the Potency result was “inactive”. The same measure, in the same setting: in the case of `O=C(c1ccc(Cl)nc1)N1CCN(S(=O)(=O)c2ccc3c(c2)OCCO3)CC1` it was “inactive”; in that of `CCN(CC(=O)Nc1c(F)cccc1F)C(=O)c1cnc(C)cn1`, “inactive”.

For the compound `O=C(NNC(=O)C1CCC1)c1ccccc1`, the Potency result was “inactive”.

Consider `O=C(CNC(=O)C(c1ccccc1)c1ccccc1)N/N=C\c1ccc2c(c1)OCO2`, for which the Potency result is “inactive”. On to `COc1ccc(/C=N/NC(=O)c2ccc3c(c2)OCCO3)c(OC)c1`, for which the Potency result was “inactive”. Turning to `O=C(COC(=O)C1CC2CCCC(C1)C2=O)NC(=O)c1ccccc1` (stereo not given), the Potency result is “inactive”.

Turning to `CC(=O)NC(=S)Nc1ccc(NC(=O)c2cccnc2)cc1`, the Potency entry is “inactive”. Still for that read-out and setting: next, `CC(=O)Nc1ccc(S(=O)(=O)NC(C)C(=O)OCCOc2ccc(F)cc2)cc1` (stereo not given): “inactive”; `COC(=O)c1cccc(NC(=O)c2cccc(N3C(=O)CCC3=O)c2)c1`: “inactive”; `COc1cccc(-c2nnc(SCCOc3ccc4c(C)cc(=O)oc4c3)o2)c1`: “inactive”.

On to `CCn1c(=S)sc2c(=O)n(CC(=O)Nc3ccc(OC)cc3)c(C)nc21`, for which the Potency entry is “inactive”. As to `Cn1c(CC(=O)NNC(=O)c2ccccc2F)nc2ccccc21`, the Potency entry is “inactive”. Same read-out and setting: in the case of `Cc1cc(C)n2nc(C(=O)Nc3cccc(S(=O)(=O)N4CCOCC4)c3)nc2n1` it was “inactive”; in that of `COc1ccc(-c2noc(-c3ccc(C)cc3)n2)cc1`, 2 µM (active).

Consider `O=C(NCCc1ccc(F)cc1)c1ccc(S(=O)(=O)N2CCCCC2)cc1`, for which the Potency entry was “inactive”. For `Cc1cccc(N(Cc2ccccc2)C(=O)c2ccccc2F)c1`, the Potency entry was “inactive”. On the same count and under the same terms, in the case of `Cc1cnc(C(=O)OCC(=O)N2CCc3ccccc32)cn1` it was “inactive”; in that of `CC(Sc1nnc(C2CC2)n1C1CC1)C(=O)Nc1ccc(C(N)=O)cc1` (stereo not given), “inactive”; in that of `COCCN(C(=O)CSCc1ccc(C)cc1)c1c(N)n(CC(C)C)c(=O)[nH]c1=O`, “inactive”.

Take `Cc1occc1C(=O)Nc1nnc(C2CCCCC2)s1`: the Potency is 2.82 µM (active). For `CN(CCc1ccccc1)c1ccc([N+](=O)[O-])cn1`, the Potency result was “inactive”. Same read-out and setting: next, `COc1ccccc1-c1cc(C(=O)N2CCCCC2)no1`: 3.55 µM (active). Same read-out and setting: in the case of `Cc1cc(NS(=O)(=O)c2ccc(NC(=O)c3cccnc3)cc2)nc(C)n1` it was “inactive”; in that of `CN(Cc1ccccn1)Cc1nc(-c2ccc(Cl)cc2)no1`, “inactive”; in that of `CC(Oc1ccc(Br)cc1)C(=O)NC1CCCCCC1` (stereo not given), “inactive”. Same read-out and setting: in the case of `Cc1cc(Cl)c2oc(C(=O)N3CCC(O)(c4ccccc4)CC3)c(C)c2c1` it was “inactive”.

Consider `CC(C(=O)N1CCc2ccccc21)N(C)CC(=O)Nc1ccc(F)cc1` (stereo not given), for which the Potency entry is “inactive”. Turning to `Cc1ccc(C(=O)O/N=C(\N)c2ccccn2)cc1Cl`, the Potency was 3.16 µM (active). As to `O=C(Cc1cccs1)NCc1cccc(C(F)(F)F)c1`, the Potency is 2.51 µM (active). For `CCN(CC)c1ccc(/C=N/NC(=O)CNC(=O)c2cccs2)cc1`, the Potency result is “inactive”. Still for that read-out and setting: next, `CC(C)OCCCNC(=S)N1CCC(C(=O)c2ccc3c(c2)OCCO3)CC1`: “inactive”; `CCc1nc(Nc2ccc(NC(C)=O)cc2)c2oc3ccccc3c2n1`: “inactive”. On the same count and under the same terms, in the case of `CC(C)(C)C(=O)OCc1nc(-c2ccc(O)c(O)c2)cs1` it was “inactive”. On the same count and under the same terms, next, `O=C(Nc1ccc2c(c1)OCCO2)C1CCCN(c2ncccn2)C1` (stereo not given): 0.316 µM (active); `CCOc1ccc(C(=O)CCC(=O)Nc2ccncc2)cc1`: “inactive”. Turning to `CSc1nnc2ccc(-c3ccc(C)cc3)nn12`, the Potency entry was “inactive”. On the same count and under the same terms, next, `O=C(NCCOc1ccccc1Cl)C(=O)Nc1ccccc1`: “inactive”; `O=C(NNC(=O)c1ccc(Cl)cc1Cl)c1cccs1`: 3.55 µM (active).

As for `O=C(CCc1ccccc1)Nc1ncc([N+](=O)[O-])s1`, the Potency was 2.24 µM (active).

For the compound `O=C(Nc1ccc2ccccc2c1)/C(=C\c1ccc2c(c1)OCO2)NC(=O)c1ccco1`, the Potency result is “inactive”. Still for that read-out and setting: in the case of `CC(C)CNS(=O)(=O)c1ccc(C(=O)Nc2ccc3c(c2)OCO3)cc1` it was “inactive”.
